Test results published in PubChem BioAssay (Tox21).
Inconclusive results are not listed. Calls of active or inactive are those of the source. Unless noted, calls come from the whole dose curve.

Assays:
[1] = qHTS assay to identify small molecule antagonists of the vitamin D receptor (VDR) signaling pathway - cell viability counter screen (AID 743225; active = well fitted curve in the direction sought with a large enough effect in the repeat runs; an effect the other way counts as inactive or inconclusive; note: % is set by controls: 0 for no effect and ±100 for the full control effect; nearly all actives have a fitted effect of over 50% in size)
In short: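 Compounds were pinned onto VDR-bla HEK 293T cells together with 1-alpha,25-dihydroxyvitamin D3 at 3 nM final. After 16 h at 37C and 5% CO2 plus the reporter readout, cell viability was measured by CellTiter-Glo luminescence (30 min, room temperature).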

[2] = qHTS assay to identify small molecule agonists of the NFkB signaling pathway (AID 1159509; active = well fitted curve in the direction sought with a large enough effect in the signal ratio in the repeat runs, not every such curve was filed as active; the % refers to the signal ratio; note: series mostly up to about 61 µM; % is set by controls: 0 for no effect and ±100 for the full control effect)
In short: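 After overnight attachment, reporter cells received test compounds, DMSO or positive controls and were incubated 5 hr at 37 C. FRET substrate was then added for 1.5 hr at room temperature before dual-emission fluorescence reading.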

[3] = qHTS assay to identify small molecule agonists of the NFkB signaling pathway - cell viability counter screen (AID 1159515); note: series mostly up to about 61 µM; % is set by controls: 0 for no effect and ±100 for the full control effect; nearly all actives have a fitted effect of over 55% in size
In short: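 NFkB-bla ME-180 cells, 2,000/well, plated overnight at 37 C; compound added for 5 hr at 37 C. Viability read in the same wells as the bla reporter, by CellTiter-Glo luminescence after 30 min at room temperature.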

[4] = qHTS assay to identify small molecule agonists of the endoplasmic reticulum stress response signaling pathway (AID 1159516; active = well fitted activation curve with a large enough effect in the signal ratio in the repeat runs, not every such curve was filed as active; the % refers to the signal ratio; note: % is set by controls: 0 for no effect and ±100 for the full control effect)
In short: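 CellSensor ESRE-bla HeLa cells, 1,500 per well, plated overnight, then exposed to compounds for 5 hr at 37 C. Beta-lactamase reporter read with LiveBLAzer B/G FRET substrate after 2 hr at room temperature, 405 nm excitation, 460 and 530 nm emission.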

[5] = qHTS assay to identify small molecule antagonists of the retinoid-related orphan receptor gamma (ROR-gamma) signaling pathway - cell viability counter screen (AID 1159520; active = well fitted curve in the direction sought with a large enough effect in the repeat runs; an effect the other way counts as inactive or inconclusive; note: % is set by controls: 0 for no effect and ±100 for the full control effect; nearly all actives have a fitted effect of over 50% in size)
In short: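 Tet-on ROR gamma CHO cells were given compounds for 2 hr, then doxycycline hyclate at 1 uM final, and incubated 16 hr at 37 C. Viability was measured as ATP content by CellTiter-Glo luminescence.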

[6] = molecular target: Nuclear receptor ROR-gamma (Homo sapiens) (UniProt P51449); experiment: qHTS assay to identify small molecule antagonists of the retinoid-related orphan receptor gamma (ROR-gamma) signaling pathway (AID 1159521; active = well fitted curve in the direction sought with a large enough effect in the repeat runs; an effect the other way counts as inactive or inconclusive;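 note: CHO cells with doxycycline inducible ROR-gamma driving an RORE luciferase reporter; top concentration of the series differs between compounds; % is set by controls: 0 for no effect and ±100 for the full control effect; nearly all actives have a fitted effect of over 50% in size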)
In short: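 Test compounds were applied to Tet-on RORγ CHO cells 2 h ahead of doxycycline hyclate (1 uM final). Luciferase reporter activity was quantified by luminescence after 16 h at 37 C and 5% CO2.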

[7] = qHTS assay to identify small molecule agonists of the AP-1 signaling pathway - cell viability counter screen (AID 1159525); note: nearly all actives have a fitted effect of over 55% in size
In short: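 AP-1-bla ME-180 cells in Opti-MEM with 0.5% dialyzed FBS, compound exposure 5 h at 37 C in 15-point titration. Viability read in the same wells as ATP content by CellTiter-Glo luminescence, normalised to tetra-n-octylammonium bromide and DMSO controls.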

[8] = qHTS assay to identify small molecule agonists of the AP-1 signaling pathway (AID 1159526); note: % is set by controls: 0 for no effect and ±100 for the full control effect
[9] = molecular target: Retinoic acid receptor RXR-alpha (Homo sapiens) (UniProt P19793); experiment: qHTS assay to identify small molecule agonists of the RXR signaling pathway (AID 1159527); note: % is set by controls: 0 for no effect and ±100 for the full control effect; nearly all actives have a fitted effect of over 35% in size
In short: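 Using 9-cis retinoic acid as the reference agonist, chemicals were tested in HEK 293T cells […] for 16 hr; substrate loading lasted 2 hr at room temperature.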

Retinoic acid receptor RXR-alpha (Homo sapiens), sequence (P19793 whole entry, looked up): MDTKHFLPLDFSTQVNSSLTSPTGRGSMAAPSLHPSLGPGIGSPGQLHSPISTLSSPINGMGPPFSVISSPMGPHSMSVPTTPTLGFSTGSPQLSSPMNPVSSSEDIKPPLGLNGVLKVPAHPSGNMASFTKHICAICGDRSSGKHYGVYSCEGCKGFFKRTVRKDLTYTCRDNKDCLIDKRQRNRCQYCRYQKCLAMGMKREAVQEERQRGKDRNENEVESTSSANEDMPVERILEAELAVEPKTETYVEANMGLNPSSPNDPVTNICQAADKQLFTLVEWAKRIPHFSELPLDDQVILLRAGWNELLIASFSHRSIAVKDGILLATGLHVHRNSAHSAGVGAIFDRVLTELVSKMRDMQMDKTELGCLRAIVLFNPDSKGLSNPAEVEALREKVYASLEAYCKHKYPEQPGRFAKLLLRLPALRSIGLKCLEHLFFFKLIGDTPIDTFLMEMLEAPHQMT

CCCOCCOCCO
inactive: Potency [1] | outcome [2] | outcome [3] | outcome [4] | Potency [5]

O=C(CS)OCCOC(=O)CS
inactive: Potency [1] | outcome [2] | outcome [3] | outcome [4] | Potency [6] | outcome [7] | outcome [8]

CCCCC1C(=O)N(c2ccccc2)N(c2ccc(O)cc2)C1=O (stereo not given)
inactive: Potency [1] | outcome [2] | outcome [3] | outcome [4]

Cc1ccnc2ccccc12
inactive: Potency [1] | outcome [2] | outcome [3] | outcome [4] | Potency [5] | outcome [7] | outcome [8]

CCC(C)(O)CCC=C(C)C (stereo not given)
inactive: Potency [1] | outcome [2] | outcome [3] | outcome [4] | Potency [5] | outcome [7] | outcome [8] | Potency [9]

CCCCC(CC)C(=O)OCCOCCOCCOCCOC(=O)C(CC)CCCC (stereo not given)
inactive: outcome [2] | outcome [3] | outcome [4] | Potency [5] | outcome [7] | outcome [8]

[O]=[Bi]
inactive: viability change, negative = cytotoxic [1] -2.19% [at 6.95 µM] | activation [2] -0.308% [at 6.95 µM] | activity, negative = cytotoxic [3] 3.69% [at 6.95 µM] | activation [4] -0.917% [at 6.95 µM] | activity, negative = cytotoxicity [5] 7.56% [at 8.39 µM] | viability change, negative = cytotoxic [7] 2.46% [at 6.97 µM] | activation [9] -1.06% [at 6.98 µM]

CO[Si](C)(OC)OC
inactive: Potency [1] | outcome [2] | outcome [3] | outcome [4] | Potency [5] | outcome [7] | outcome [8] | Potency [9]

CNCCCC1c2ccccc2C=Cc2ccccc21
inactive: outcome [2] | outcome [3] | outcome [4] | Potency [5] | outcome [7] | outcome [8]

O=C(N/N=C/c1ccc([N+](=O)[O-])o1)c1ccc(O)cc1
inactive: Potency [1] | outcome [2] | outcome [3] | outcome [4] | Potency [5] | outcome [7] | outcome [8]
